Reference: PubChem BioAssay (NCATS)
Records with an inconclusive call do not appear. Where a call stands in place of a potency, no number is given. Unmarked numbers belong to inactive results. The source made the active and inactive calls. Unless noted, calls come from the whole dose curve. Peptide text beside a SMILES is read from it.

How the values were obtained:
[1] = qHTS for Inhibitors of the Functional Ribonucleoprotein Complex (vRNP) of Lassa (LASV) Arenavirus: LASV Primary Screen - GLuc reporter signal (AID 1347082; calls by dose curve; tested in HEK293 reporter line; note: series mostly up to about 57 µM; nearly all actives have a fitted effect of over 60% in size)
[2] = qHTS for Inhibitors of the Functional Ribonucleoprotein Complex (vRNP) of Lassa (LASV) Arenavirus: Viability assay - alamar blue signal for LASV Primary Screen (AID 1347083; calls by dose curve; tested in HEK293 reporter line; note: nearly all actives have a fitted effect of over 80% in size; note: potency is the fitted concentration of half-maximal effect; for activity change, negative = reduced viability: series mostly up to about 57 µM)
[3] = qHTS for Inhibitors of the Functional Ribonucleoprotein Complex (vRNP) of Lymphocytic Choriomeningitis Arenaviruses (LCMV): Viability assay - alamar blue signal for LCMV Primary Screen (AID 1347085; calls by dose curve; tested in HEK293 reporter line; note: series mostly up to about 57 µM; nearly all actives have a fitted effect of over 80% in size)
[4] = target: Nucleoprotein (Lymphocytic choriomeningitis virus (strain Armstrong)) (UniProt P09992); assay: qHTS for Inhibitors of the Functional Ribonucleoprotein Complex (vRNP) of Lymphocytic Choriomeningitis Arenaviruses (LCMV): LCMV Primary Screen - GLuc reporter signal (AID 1347086); note: series mostly up to about 57 µM; nearly all actives have a fitted effect of over 70% in size
Sequence of Nucleoprotein (Lymphocytic choriomeningitis virus (strain Armstrong)) (P09992 whole entry, looked up): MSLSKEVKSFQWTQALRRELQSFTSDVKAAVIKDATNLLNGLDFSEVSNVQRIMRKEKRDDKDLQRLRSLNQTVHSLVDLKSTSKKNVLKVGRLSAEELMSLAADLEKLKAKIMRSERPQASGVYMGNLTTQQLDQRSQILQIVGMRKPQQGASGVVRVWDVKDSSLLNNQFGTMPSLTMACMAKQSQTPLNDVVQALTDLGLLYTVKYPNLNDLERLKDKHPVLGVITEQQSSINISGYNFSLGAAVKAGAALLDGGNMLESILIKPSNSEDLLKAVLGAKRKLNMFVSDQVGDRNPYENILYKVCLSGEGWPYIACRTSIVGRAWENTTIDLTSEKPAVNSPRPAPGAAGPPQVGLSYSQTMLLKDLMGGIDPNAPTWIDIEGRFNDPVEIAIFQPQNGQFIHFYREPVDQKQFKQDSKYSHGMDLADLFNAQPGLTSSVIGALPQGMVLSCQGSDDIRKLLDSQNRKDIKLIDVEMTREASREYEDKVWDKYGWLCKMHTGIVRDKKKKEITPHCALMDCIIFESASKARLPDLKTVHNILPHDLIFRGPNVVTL

Row | Structure (SMILES) | Potency [1] | Potency [2] | Potency [3] | Potency [4] | activity change, negative = inhibition [1] | activity change, negative = reduced viability [2] | activity change, negative = lower viability [3] | activity change, negative = inhibition [4]
1 | CCCCCCCCCCCCCCCCN | inactive | inactive | inactive | inactive |  |  |  | 
2 | COC(=O)CCCCC(CCSS/C(CCO)=C(\C)N(C=O)Cc1cnc(C)nc1N)SC(C)=O (stereo not given) | inactive | inactive | inactive | inactive |  |  |  | 
3 | CC(=O)OCC1=C(C(=O)O)N2C(=O)[C@@H](NC(=O)Cc3cccs3)[C@H]2SC1 | inactive | inactive | inactive | inactive |  |  |  | 
4 | C1COC(NC(C2CC2)C2CC2)=N1 | inactive | inactive | inactive | inactive |  |  |  | 
5 | Nc1ccc(C(=O)Oc2ccccc2)c(O)c1 | inactive | inactive | inactive | inactive |  |  |  | 
6 | COC(=O)/C=C\C(=O)OC | inactive | inactive | inactive | inactive |  |  |  | 
7 | CCNC(=O)[C@@H]1CCCN1C(=O)[C@H](CCCN=C(N)N)NC(=O)[C@H](CC(C)C)NC(=O)CNC(=O)[C@H](Cc1ccc(O)cc1)NC(=O)[C@H](CO)NC(=O)[C@H](Cc1c[nH]c2ccccc12)NC(=O)[C@H](Cc1cnc[nH]1)NC(=O)[C@@H]1CCC(=O)N1 (HELM PEPTIDE1{[Glp].H.W.S.Y.G.L.R.P.[CCN[*:1]]}$$$$V2.0) | inactive | inactive | inactive | inactive |  |  |  | 
8 | CN(C)CCOC(=O)C(c1ccccc1)C1(O)CCCC1 (stereo not given) | inactive | inactive | inactive | inactive |  |  |  | 
9 | CN(c1nccc(=O)[nH]1)C1CCN(c2nc3ccccc3n2Cc2ccc(F)cc2)CC1 | inactive | 30.6 µM (active) | inactive | inactive |  |  |  | 
10 | O=C1OC(CN2CCOCC2)CN1/N=C/c1ccc([N+](=O)[O-])o1 (stereo not given) | inactive | inactive | inactive | inactive |  |  |  | 
11 | CCCC(O)C(CC)CO (stereo not given) | inactive | inactive | inactive | inactive |  |  |  | 
12 | C[C@]12C=CC(=O)C=C1CC[C@@H]1[C@@H]2[C@@H](O)C[C@@]2(C)[C@H]1CC[C@]2(O)C(=O)CO | inactive | inactive | inactive | inactive |  |  |  | 
13 | Cc1[nH]cnc1-c1ccc(Cl)cc1 | inactive | inactive | inactive | inactive |  |  |  | 
14 | C[N+](C)(C)CCOC(N)=O | inactive | inactive | inactive | inactive |  |  |  | 
15 | COc1cc2c(Nc3ccc(Br)cc3F)ncnc2cc1OCC1CCN(C)CC1 | inactive | inactive | inactive | inactive |  |  |  | 
16 | CC(N)CCCC(C)(C)O (stereo not given) | inactive | inactive | inactive | inactive |  |  |  | 
17 | CCC[C@@H]1C[C@@H](C(=O)N[C@@H]([C@H]2O[C@H](SC)[C@H](O)[C@@H](O)[C@H]2O)[C@@H](C)O)N(C)C1 | inactive | inactive | inactive | inactive |  |  |  | 
18 | C[C@]12C=CC(=O)C=C1CC[C@@H]1[C@@H]2C(=O)C[C@@]2(C)[C@H]1CC[C@]2(O)C(=O)CO | inactive | inactive | inactive | inactive |  |  |  | 
19 | CCCCCCOc1ccccc1C(N)=O | inactive | inactive | inactive | inactive |  |  |  | 
20 | CC(C)(C)c1ccc(O)cc1 | inactive | inactive | inactive | inactive |  |  |  | 

Row | Structure (SMILES) | Potency [1] | Potency [2] | Potency [3] | Potency [4] | activity change, negative = inhibition [1] | activity change, negative = reduced viability [2] | activity change, negative = lower viability [3] | activity change, negative = inhibition [4]
21 | COCCOC(=O)C1=C(C)NC(C)=C(C(=O)OC(C)C)C1c1cccc([N+](=O)[O-])c1 (stereo not given) | inactive | inactive | inactive | inactive |  |  |  | 
22 | CC(C)=CCC[C@@](C)(O)[C@H]1CC=C(C)CC1 | inactive | inactive | inactive | inactive |  |  |  | 
23 | Clc1ccc2c(c1)Nc1ccccc1S2 | inactive | inactive | inactive | inactive |  |  |  | 
24 | CC(C)C[C@H]1C(=O)N2CCC[C@H]2[C@]2(O)O[C@](NC(=O)[C@@H]3C=C4c5cccc6[nH]c(Br)c(c56)C[C@H]4N(C)C3)(C(C)C)C(=O)N12 | inactive | inactive | inactive | inactive |  |  |  | 
25 | CNNCc1ccc(C(=O)NC(C)C)cc1 | inactive | inactive | inactive | inactive |  |  |  | 
26 | O=C(Nc1ccc(Cl)c(Cl)c1)C1CC1 | inactive | inactive | inactive | inactive |  |  |  | 
27 | CC1(C)S[C@@H]2[C@H](NC(=O)C(c3ccccc3)S(=O)(=O)O)C(=O)N2[C@H]1C(=O)O (stereo not given in full) | inactive | inactive | inactive | inactive |  |  |  | 
28 | CCCCCC[C@@H](CCC)C(=O)O | inactive | inactive | inactive | inactive |  |  |  | 
29 | NS(=O)(=O)c1ccc(C(=O)O)cc1 | inactive | inactive | inactive | inactive |  |  |  | 
30 | O=C1NCC2(CCN(CCc3ccccc3)CC2)O1 | inactive | inactive | inactive | inactive |  |  |  | 
31 | Cc1onc(-c2ccccc2)c1-c1ccc(S(N)(=O)=O)cc1 | inactive | inactive | inactive | inactive |  |  |  | 
32 | CN=C(NC#N)Nc1ccc(C2=NNC(=O)CC2C)cc1 (stereo not given) | inactive | inactive | inactive | inactive |  |  |  | 
33 | CN(C)CCN(Cc1ccsc1)c1ccccn1 | inactive | inactive | inactive | inactive |  |  |  | 
34 | CC(C)(C)NCC(O)COc1cccc2c1C[C@H](O)[C@H](O)C2 (stereo not given in full) | inactive | inactive | inactive | inactive |  |  |  | 
35 | CCN[C@H]1CN(CCCOC)S(=O)(=O)c2sc(S(N)(=O)=O)cc21 | inactive | inactive | inactive | inactive |  |  |  | 
36 | CCCc1nn(C)c2c(=O)[nH]c(-c3cc(S(=O)(=O)N4CCN(C)CC4)ccc3OCC)nc12 | inactive | inactive | inactive | inactive |  |  |  | 
37 | O=C(O)c1ccc(S(=O)(=O)N(Cl)Cl)cc1 | inactive | inactive | inactive | inactive |  |  |  | 
38 | Cc1ncc([N+](=O)[O-])n1CC(O)CCl (stereo not given) | inactive | inactive | inactive | inactive |  |  |  | 
39 | CC(C)(CO)[C@@H](O)C(=O)NCCCO | inactive | inactive | inactive | inactive |  |  |  | 
40 | Cc1cnc(NC(=O)C2=C(O)c3ccccc3S(=O)(=O)N2C)s1 | inactive | inactive | inactive | inactive |  |  |  | 

Row | Structure (SMILES) | Potency [1] | Potency [2] | Potency [3] | Potency [4] | activity change, negative = inhibition [1] | activity change, negative = reduced viability [2] | activity change, negative = lower viability [3] | activity change, negative = inhibition [4]
41 | O=C(CO)[C@@H](O)[C@H](O)[C@@H](O)CO | inactive | inactive | inactive | inactive |  |  |  | 
42 | COc1ccc2c(c1)c(CC(=O)OC/C=C(\C)CC/C=C(\C)CCC=C(C)C)c(C)n2C(=O)c1ccc(Cl)cc1 | inactive | inactive | inactive | inactive |  |  |  | 
43 | C[C@@H]1CCC[C@H](C)N1 | inactive | inactive | inactive | inactive |  |  |  | 
44 | Oc1ccccc1C=NCc1ccccc1 | inactive | inactive | inactive | inactive |  |  |  | 
45 | CCCCOC(=O)CC(CC(=O)OCCCC)(OC(C)=O)C(=O)OCCCC | inactive | inactive | inactive | inactive |  |  |  | 
46 | CCOC(=O)Oc1ccc(CCNC(=O)[C@H](CCSC)NC(C)=O)cc1OC(=O)OCC | inactive | inactive | inactive | inactive |  |  |  | 
47 | CC(C)(C)NCC(O)c1cc(O)cc(O)c1 (stereo not given) | inactive | inactive | inactive | inactive |  |  |  | 
48 | NC(N)=NCCN1CCCCCCC1 |  |  |  |  | 1.43% [at 0.757 µM] | 1.98% [at 0.757 µM] | 5.22% [at 0.757 µM] | -0.256% [at 0.757 µM]
49 | COc1ccc(Cc2cnc(N)nc2N)cc1OC | inactive | inactive | inactive | inactive |  |  |  | 
50 | C[C@]12CCC(=O)C=C1CC[C@@H]1[C@@H]2[C@@H](O)C[C@@]2(C)[C@H]1CC[C@]2(O)C(=O)COC(=O)CCC(=O)O | inactive | inactive | inactive | inactive |  |  |  | 
51 | Cc1c(N(C)CS(=O)(=O)O)c(=O)n(-c2ccccc2)n1C | inactive | inactive | inactive | inactive |  |  |  | 
52 | NC(=O)NC1N=C([O][Al])NC1=O (stereo not given) | inactive | inactive | inactive | inactive |  |  |  | 
53 | NC(Cc1ccc(Cl)cc1)C(=O)O (stereo not given) | inactive | inactive | inactive | inactive |  |  |  | 
54 | CS(=O)(=O)c1ccc([C@@H](O)[C@@H](CO)NC(=O)C(Cl)Cl)cc1 | inactive | inactive | inactive | inactive |  |  |  | 
55 | CC(C)=CCC1C(=O)N(c2ccccc2)N(c2ccccc2)C1=O | inactive | inactive | inactive | inactive |  |  |  | 
56 | CCCN1CCCC[C@H]1C(=O)Nc1c(C)cccc1C | inactive | inactive | inactive | inactive |  |  |  | 
57 | CO[C@@]1(NC(=O)Cc2cccs2)C(=O)N2C(C(=O)O)=C(COC(N)=O)CS[C@@H]21 | inactive | inactive | inactive | inactive |  |  |  | 
58 | CC(=O)Nc1ccc(CC(=O)O)cc1 | inactive | inactive | inactive | inactive |  |  |  | 
59 | CC(=O)[C@H]1CC[C@H]2[C@@H]3C[C@H](C)C4=CC(=O)CC[C@]4(C)[C@H]3[C@@H](O)C[C@]12C | inactive | inactive | inactive | inactive |  |  |  | 
60 | Cc1cc(NS(=O)(=O)c2ccc(N)cc2)nc(C)n1 | inactive | inactive | inactive | inactive |  |  |  | 
